# Values joined by “and” are separate entries in the source; they are usually repeats but may differ in a detail not shown here. Equal values may be shown once. Records with an inconclusive call do not appear. A call without a number means that no potency is given here. More than one record can exist for a structure, and the calls need not agree. Active and inactive are the calls of the source. Unless noted, calls come from the whole dose curve; as a rule, active = well fitted curve in the direction sought with a large enough effect in the repeat runs; inconclusive = weak or mixed curves; inactive = no such curve, though single readings can be large; an effect the other way counts as inactive or inconclusive.
# Key:
# [1] = qHTS RealTime-Glo MT Cell Viability Assay in HepG2 cells - 32 hour (AID 1224877); note: nearly all actives have a fitted effect of over 55% in size
# Method in brief: (§1)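 HepG2 cells were seeded at 600 cells/well together with NanoLuc luciferase and a cell-permeant prosubstrate, preincubated 5 h at 37 C/5% CO2, then pin-dosed with compounds in DMSO. Nonlytic luminescence from viable cells was read at each time point.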
# [2] = A CellTox Green Cytotoxicity Assay to monitor cytotoxicity in HepG2 cells - 24 hour (AID 1224878); note: nearly all actives have a fitted effect of over 45% in size; note: potency is the fitted concentration of half-maximal effect
# Method in brief: (§2)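 Read-out is fluorescence of a cyanine dye excluded from live cells that stains DNA of dead HepG2 cells, with signal proportional to cytotoxicity. Plates were read at 0, 8, 16, 24, 32 and 40 h after compound addition.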
# [3] = A CellTox Green Cytotoxicity Assay to monitor cytotoxicity in HepG2 cells - 40 hour (AID 1224879); note: nearly all actives have a fitted effect of over 40% in size; note: potency is the fitted concentration of half-maximal effect
# Method in brief: as §2
# [4] = qHTS RealTime-Glo MT Cell Viability Assay in HEK293 cells - 0 hour (AID 1224880); note: top concentration of the series differs between compounds; nearly all actives have a fitted effect of over 45% in size
# Method in brief: (§3)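 Cells were seeded together with NanoLuc luciferase and a prosubstrate that viable cells reduce to a luciferase substrate. After a 5 h incubation at 37 C/5% CO2, compounds were added and luminescence was measured repeatedly during 40 h of treatment.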
# [5] = A CellTox Green Cytotoxicity Assay to monitor cytotoxicity in HEK293 cells - 32 hour (AID 1224881); note: nearly all actives have a fitted effect of over 40% in size; note: potency is the fitted concentration of half-maximal effect
# Method in brief: (§4)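 Nonlytic real-time cytotoxicity: HEK293 + CellTox Green reagent plated, 5 h preincubation, pintool compound addition (23 nL in DMSO), 37 C for 40 h, fluorescence measured at successive time points.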
# [6] = A CellTox Green Cytotoxicity Assay to monitor cytotoxicity in HepG2 cells - 0 hour (AID 1224882); note: nearly all actives have a fitted effect of over 35% in size
# Method in brief: as §2
# [7] = A CellTox Green Cytotoxicity Assay to monitor cytotoxicity in HepG2 cells - 32 hour (AID 1224883); note: nearly all actives have a fitted effect of over 50% in size; note: potency is the fitted concentration of half-maximal effect
# Method in brief: as §2
# [8] = A CellTox Green Cytotoxicity Assay to monitor cytotoxicity in HEK293 cells - 8 hour (AID 1224884); note: nearly all actives have a fitted effect of over 35% in size
# Method in brief: as §4
# [9] = qHTS RealTime-Glo MT Cell Viability Assay in HepG2 cells - 16 hour (AID 1224885); note: nearly all actives have a fitted effect of over 50% in size
# Method in brief: as §1
# [10] = qHTS RealTime-Glo MT Cell Viability Assay in HEK293 cells - 24 hour (AID 1224886); note: nearly all actives have a fitted effect of over 50% in size; note: potency is the fitted concentration of half-maximal effect; for activity change, negative = cytotoxicity: top concentration of the series differs between compounds
# Method in brief: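 HEK293 cells were seeded at 600 cells/well together with NanoLuc luciferase and cell-permeant prosubstrate, preincubated 5 h at 37 C/5% CO2, then given compound in DMSO by pintool. Luminescence from viable-cell prosubstrate reduction was read repeatedly over 40 h.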
# [11] = qHTS RealTime-Glo MT Cell Viability Assay in HEK293 cells - 8 hour (AID 1224887); note: top concentration of the series differs between compounds; nearly all actives have a fitted effect of over 50% in size
# Method in brief: as §3
# [12] = A CellTox Green Cytotoxicity Assay to monitor cytotoxicity in HEK293 cells - 16 hour (AID 1224888); note: nearly all actives have a fitted effect of over 35% in size
# Method in brief: as §4
# [13] = qHTS RealTime-Glo MT Cell Viability Assay in HepG2 cells - 0 hour (AID 1224889); note: nearly all actives have a fitted effect of over 50% in size; note: potency is the fitted concentration of half-maximal effect
# Method in brief: as §1
# [14] = A CellTox Green Cytotoxicity Assay to monitor cytotoxicity in HepG2 cells - 8 hour (AID 1224890); note: nearly all actives have a fitted effect of over 45% in size
# Method in brief: as §2
# [15] = qHTS assay to identify small molecule antagonists of the estrogen receptor alpha (ER-alpha) signaling pathway using the BG1 cell line in the presence of 0.1 nM 17-beta-estradiol - cell viability counter screen (AID 1259241); note: nearly all actives have a fitted effect of over 40% in size
# Method in brief: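 Cytotoxicity counter-screen: live-cell protease activity measured by fluorescence (30 min reagent step) in the same wells. Cells were VM7Luc4E2 with endogenous ER-alpha and ERE-driven luciferase, treated 22 hr at 37C alongside 0.1 nM 17beta-estradiol final.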
# [16] = qHTS assay to identify small molecule antagonists of the androgen receptor (AR) signaling pathway using the MDA cell line in the presence of 0.5 nM R1881 - cell viability counter screen (AID 1259242); note: nearly all actives have a fitted effect of over 45% in size
# Method in brief: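 Counter screen for cytotoxicity run in the same wells as the AR antagonist reporter screen: MDA-kb2 cells were treated 16 hr with test compounds and 0.5 nM R1881, then live-cell protease activity was measured by fluorescence.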
# [17] = qHTS assay to identify small molecule phospholipidosis (PLD) inducers (AID 1259344; active = well fitted curve in the direction sought with a large enough effect; an effect the other way counts as inactive or inconclusive)
# Method in brief: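 Phospholipidosis is scored by imaging LipidTOX-stained pits in HepG2 cells exposed to compound for 24 h at 37 C; pit counts and integrated intensities per well and per cell serve as outputs.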
# [18] = qHTS assay to identify small molecule HDAC inhibitors (AID 1259364)
# Method in brief: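 Luminescence from a cell-permeant luminogenic class I/II HDAC substrate reports endogenous deacetylase activity in intact HCT-116 cells treated with compounds for 2 h.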
# [19] = biological target: Estrogen receptor (Homo sapiens) (UniProt P03372); assay: qHTS assay to identify small molecule antagonists of the estrogen receptor alpha (ER-alpha) signaling pathway using the BG1 cell line in the presence of 0.1 nM 17-beta-estradiol (AID 1259244); note: nearly all actives have a fitted effect of over 50% in size; note: potency is the fitted concentration of half-maximal effect
# Method in brief: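 Cells: VM7Luc4E2, endogenous ER-alpha, 4x ERE-luc stable. Pre-culture 5 d, phenol red-free, charcoal-stripped FBS. Plated 24 h, compound + E2 0.1 nM final, 22 h 37C/5% CO2. Readout ONE-Glo luminescence.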
# Estrogen receptor (Homo sapiens), sequence (P03372 whole entry, looked up): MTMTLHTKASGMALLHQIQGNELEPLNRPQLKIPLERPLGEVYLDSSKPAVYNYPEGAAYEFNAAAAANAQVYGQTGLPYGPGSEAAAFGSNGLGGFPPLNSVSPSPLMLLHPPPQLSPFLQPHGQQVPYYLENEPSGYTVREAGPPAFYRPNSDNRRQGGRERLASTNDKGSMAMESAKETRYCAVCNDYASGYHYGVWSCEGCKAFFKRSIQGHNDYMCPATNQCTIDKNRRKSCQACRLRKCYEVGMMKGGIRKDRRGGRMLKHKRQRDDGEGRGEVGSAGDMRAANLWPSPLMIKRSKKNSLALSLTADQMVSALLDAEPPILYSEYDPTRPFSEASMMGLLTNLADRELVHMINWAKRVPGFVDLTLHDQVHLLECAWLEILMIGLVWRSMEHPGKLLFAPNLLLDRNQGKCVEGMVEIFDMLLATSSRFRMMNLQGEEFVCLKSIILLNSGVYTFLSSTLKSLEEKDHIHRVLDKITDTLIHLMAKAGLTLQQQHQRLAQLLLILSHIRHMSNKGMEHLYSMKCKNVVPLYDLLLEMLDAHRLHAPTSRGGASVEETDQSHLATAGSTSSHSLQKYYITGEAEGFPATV
structure (smiles),measurement,setting,value
C[C@H]1C[C@H]2[C@@H]3CCC4=CC(=O)C=C[C@]4(C)[C@@]3(F)[C@@H](O)C[C@]2(C)[C@@]1(O)C(=O)CO,outcome,[1],inactive
same,Potency,[2],inactive
same,Potency,[3],inactive
same,Potency,[4],inactive
same,Potency,[5],inactive
same,outcome,[6],inactive
same,Potency,[7],inactive
same,outcome,[8],inactive
same,outcome,[9],inactive
same,Potency,[10],inactive
same,Potency,[11],inactive
same,outcome,[12],inactive
same,Potency,[13],7.76 µM (active)
same,Potency,[14],inactive
same,Potency,[15],inactive
same,outcome,[16],inactive
same,outcome,[17],inactive
same,Potency,[18],inactive
CN(C)CCC(c1ccc(Cl)cc1)c1ccccn1 (configuration not stated),outcome,[1],inactive
same,Potency,[2],inactive
same,Potency,[3],inactive
same,Potency,[4],inactive
same,Potency,[5],inactive
same,outcome,[6],inactive
same,Potency,[7],inactive
same,outcome,[8],inactive
same,outcome,[9],inactive
same,Potency,[10],inactive
same,Potency,[11],inactive
same,outcome,[12],inactive
same,Potency,[13],inactive
same,Potency,[14],inactive
same,Potency,[15],inactive
same,outcome,[16],inactive
same,Potency,[18],inactive
CCN(CC)CCCC(C)Nc1ccnc2cc(Cl)ccc12 (configuration not stated),"activity change, negative = cytotoxic",[1],11.1% [at 6.97 µM] (inactive) and -5.44% [at 15.8 µM] (inactive)
same,cytotoxicity,[2],-7.44% [at 6.97 µM] (inactive)
same,cytotoxicity increase,[3],-6.76% [at 6.97 µM] (inactive) and 37% [at 15.8 µM] (inactive)
same,"activity change, negative = cytotoxicity",[4],-2.92% [at 6.97 µM] (inactive) and -5.73% [at 15.8 µM] (inactive)
same,cytotoxicity increase,[5],-12.6% [at 6.97 µM] (inactive) and 3.44% [at 15.8 µM] (inactive)
same,cytotoxicity,[6],-5% [at 6.97 µM] (inactive) and 4.14% [at 15.8 µM] (inactive)
same,cytotoxicity increase,[7],-6.83% [at 6.97 µM] (inactive)
same,cytotoxicity increase,[8],-10.7% [at 6.97 µM] (inactive) and -2.14% [at 15.8 µM] (inactive)
same,"activity change, negative = cytotoxic",[9],1.09% [at 6.97 µM] (inactive) and -5.7% [at 15.8 µM] (inactive)
same,"activity change, negative = cytotoxicity",[10],-16.8% [at 6.97 µM] (inactive)
same,"activity change, negative = cytotoxicity",[11],-9.86% [at 6.97 µM] (inactive)
same,"activity change, negative = cytotoxicity",[13],3.19% [at 6.97 µM] (inactive) and -4.4% [at 15.8 µM] (inactive)
same,cytotoxicity increase,[14],3.33% [at 6.97 µM] (inactive) and 10.4% [at 15.8 µM] (inactive)
same,"viability change, negative = cytotoxic",[16],-8.89% [at 8.39 µM] (inactive)
same,"activity change, negative = inhibition",[19],35.5% [at 8.39 µM] (inactive) and -0.903% [at 19 µM] (inactive)
same,outcome,[17],inactive
CC(C)CC(=O)CC(C)C,outcome,[1],inactive
same,Potency,[2],inactive
same,Potency,[3],inactive
same,Potency,[4],inactive
same,Potency,[5],inactive
same,outcome,[6],inactive
same,Potency,[7],inactive
same,outcome,[8],inactive
same,outcome,[9],inactive
same,Potency,[10],inactive
same,Potency,[11],inactive
same,outcome,[12],inactive
same,Potency,[13],inactive
same,Potency,[14],inactive
same,Potency,[15],inactive
same,outcome,[16],inactive
same,Potency,[18],inactive
O=C(O)[C@H](O)[C@@H](O)[C@H](O)[C@H](O)CO,outcome,[1],inactive
same,Potency,[2],inactive
same,Potency,[3],inactive
same,Potency,[4],inactive
same,outcome,[6],inactive
same,Potency,[7],inactive
same,outcome,[9],inactive
same,Potency,[10],inactive
same,Potency,[11],inactive
same,Potency,[13],inactive
same,Potency,[14],inactive
same,Potency,[15],inactive
same,outcome,[16],inactive
same,outcome,[17],inactive
same,Potency,[18],inactive
COc1ccc2cc([C@H](C)C(=O)O)ccc2c1,outcome,[1],inactive
same,Potency,[2],inactive
same,Potency,[3],inactive
same,Potency,[4],inactive
same,Potency,[5],inactive
same,outcome,[6],inactive
same,Potency,[7],inactive
same,outcome,[8],inactive
same,outcome,[9],inactive
same,Potency,[10],inactive
same,Potency,[11],inactive
same,outcome,[12],inactive
same,Potency,[13],inactive
same,Potency,[14],inactive
same,Potency,[15],inactive
same,outcome,[16],inactive
same,outcome,[17],inactive
same,Potency,[18],inactive
C=C(C)C(=O)O[C@H]1C[C@@H]2CC[C@@]1(C)C2(C)C,outcome,[1],inactive
same,Potency,[2],4.87 µM (active) and inactive
same,Potency,[3],7.71 µM (active) and inactive
same,Potency,[4],inactive
same,Potency,[5],10.9 µM (active) and inactive
same,outcome,[6],inactive
same,Potency,[7],6.87 µM (active) and inactive
same,outcome,[8],inactive
same,outcome,[9],inactive
same,Potency,[10],15.4 µM (active) and inactive
same,Potency,[11],inactive
same,outcome,[12],inactive
same,Potency,[13],inactive
same,Potency,[14],inactive
same,outcome,[16],inactive
same,Potency,[19],2.71 µM (active) and inactive
CCCCCCCCCCCCCCCO,outcome,[1],inactive
same,Potency,[2],inactive
same,Potency,[3],inactive
same,Potency,[4],inactive
same,Potency,[5],inactive
same,outcome,[6],inactive
same,Potency,[7],inactive
same,outcome,[8],inactive
same,outcome,[9],inactive
same,Potency,[10],inactive
same,Potency,[11],inactive
same,outcome,[12],inactive
same,Potency,[13],inactive
same,Potency,[14],inactive
same,Potency,[15],inactive
same,outcome,[16],inactive
same,Potency,[18],inactive
CC(C)(C)[C@@H](O)[C@@H](Cc1ccc(Cl)cc1)n1cncn1,outcome,[1],inactive
same,Potency,[2],inactive
same,Potency,[3],inactive
same,Potency,[4],inactive
same,Potency,[5],inactive
same,outcome,[6],inactive
same,Potency,[7],inactive
same,outcome,[8],inactive
same,outcome,[9],inactive
same,Potency,[11],inactive
same,outcome,[12],inactive
same,Potency,[13],inactive
same,Potency,[14],inactive
same,Potency,[15],inactive
same,outcome,[16],inactive
COc1ccc(Cl)cc1C(=O)NCCc1ccc(S(=O)(=O)NC(=O)NC2CCCCC2)cc1,outcome,[1],inactive
same,Potency,[2],inactive
same,Potency,[3],inactive
same,Potency,[5],inactive
same,outcome,[6],inactive
same,Potency,[7],inactive
same,outcome,[8],inactive
same,outcome,[9],inactive
same,Potency,[10],inactive
same,Potency,[11],inactive
same,outcome,[12],inactive
same,Potency,[14],inactive
same,Potency,[15],inactive
same,outcome,[16],inactive
same,outcome,[17],inactive
same,Potency,[18],inactive
Cc1ccc(S(N)(=O)=O)cc1,outcome,[1],inactive
same,Potency,[2],inactive
same,Potency,[3],inactive
same,Potency,[4],inactive
same,Potency,[5],inactive
same,outcome,[6],inactive
same,Potency,[7],inactive
same,outcome,[8],inactive
same,outcome,[9],inactive
same,Potency,[10],inactive
same,Potency,[11],inactive
same,outcome,[12],inactive
same,Potency,[13],inactive
same,Potency,[14],inactive
same,Potency,[15],inactive
same,outcome,[16],inactive
same,Potency,[18],inactive
